In the library only some 27% were active in any assay of this set; here they are far more common.
sEH act = increases human soluble epoxide hydrolase activity; purified human sEH enzymatic activity, activator screen; activation, % at 2 µM; 91,000 tested, 0.04% active; AID 717; in the data active = activation above about 37%
CYP2C19 activ = activators of human cytochrome P450 2C19; P33261; recombinant CYP2C19, luciferin-H EGE luminescence; stronger effect = higher value; 0 = fully inhibited enzyme, 1 = untreated enzyme; activation factor at 5 µM; 96,000 tested, under 10 active; AID 1025;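 active = activation factor of at least 2 at 5 µM in the primary screen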
CYP2C9 act = CYP2C9 (human) activation; activation factor at 5 µM; 96,000 tested, 1.4% active; P11712; AID 1024; recombinant CYP2C9, luciferin-H conversion, luminescence; stronger effect = higher value; factor 1 = untreated enzyme, 0 = blocked;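 active = activation factor of 2 or more for CYP2C9 at a 5 µM dose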
Target sequence (P11712 whole entry, looked up): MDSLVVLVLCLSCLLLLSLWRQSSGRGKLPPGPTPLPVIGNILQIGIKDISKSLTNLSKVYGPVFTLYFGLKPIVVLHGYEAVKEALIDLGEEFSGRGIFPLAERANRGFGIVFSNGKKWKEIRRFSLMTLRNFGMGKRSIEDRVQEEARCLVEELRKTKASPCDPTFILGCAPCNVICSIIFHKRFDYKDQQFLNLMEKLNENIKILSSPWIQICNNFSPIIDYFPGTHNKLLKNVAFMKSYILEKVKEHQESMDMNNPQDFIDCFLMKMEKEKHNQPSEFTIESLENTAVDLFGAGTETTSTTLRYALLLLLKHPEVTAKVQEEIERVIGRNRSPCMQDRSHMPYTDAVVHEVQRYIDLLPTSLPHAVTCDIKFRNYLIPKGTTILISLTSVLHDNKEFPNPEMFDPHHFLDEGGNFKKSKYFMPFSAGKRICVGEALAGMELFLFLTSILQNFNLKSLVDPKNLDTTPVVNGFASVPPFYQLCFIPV
CYP2C19 inh = blocks human cytochrome P450 2C19; inhibition, % at 5 µM; AID 778; P33261; CYP2C19 Supersomes, luciferin-H EGE luminescence, 30 min; 96,000 tested, 21% active;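 active = CYP2C19 inhibition above a set limit at 5 µM in the primary screen, cut at about 50% in these data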
CYP2C9 inh = human CYP2C9 inhibition. CYP2C9 Supersomes, luciferin-H conversion, luminescence. inhibition, % at 5 µM. 96,000 tested, 20% active. AID 777;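 active = blocking of liver enzyme CYP2C9 beyond about 50% at 5 µM, limit read from the data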
sEH inh = inhibitors of human soluble epoxide hydrolase; P34913; recombinant human sEH enzymatic activity assay; inhibition, % at 2 µM; 91,000 tested, 0.34% active; AID 707; in the data active = inhibition above about 80%
Of the large screens only hits and unclear results are named; the others gave an inactive call.

CCn1cc(C(=O)c2ccccc2)c2ccccc21	CYP2C9 act 2.5
O=C(Nc1ccc(Cl)cc1)Nc1nccs1	none
Cc1c(C(=O)N2CCC3(CC2)OCCO3)sc2ncnc(N(C)c3ccccc3)c12	CYP2C9 inh 73.3 (no result: sEH act, sEH inh)
CCN(c1ccc(C(O)(C(=O)OC)C(F)(F)F)cc1)S(=O)(=O)c1ccccc1 (stereo unspecified)	CYP2C19 inh 95, CYP2C9 inh 79 (no result: sEH act, sEH inh)
O=P(NS(=O)(=O)c1ccc(Br)cc1)(Oc1ccccc1)Oc1ccccc1	CYP2C9 inh 98.1
CCCC1(CCC)C(=O)NC(=Nc2ccccc2)NC1=O	CYP2C9 inh 53.6
CCOC(=O)[C@@]1(C#N)C(c2ccc(Cl)c(Cl)c2)[C@H](C(N)=O)N2C=C(C(C)=O)C=C[C@H]21 (stereo partly specified)	none
O=C(CN1CCN(Cc2ccc(Cl)cc2)C1=O)N1CCC2(CC1)OCCO2	none
COC(=O)C(O)(c1c(C)[nH]n(-c2ccccc2)c1=O)C(F)(F)F (stereo unspecified)	none
CCOP(=S)(OCC)SCC(=O)NC(C)(CC)C(=O)O (stereo unspecified)	CYP2C9 inh 84.0
O=C(CNS(=O)(=O)c1ccc(Br)s1)N1CCC2(CC1)OCCO2	CYP2C19 inh 58.2
Nc1c(C(=O)NCc2ccco2)c2nc3ccccc3nc2n1CCN1CCOCC1	CYP2C9 inh 61.2
COc1ccc(OC)c(N2C(=O)NC(=O)C3(Cc4cc(C)ccc4N(C)C3)C2=O)c1 (stereo unspecified)	CYP2C9 inh 80.1
Cc1ccc2c(c1)CC1(CN2C)C(=O)NC(=O)N(c2cc(C)ccc2C)C1=O (stereo unspecified)	CYP2C9 inh 58.9
CCOC(=O)C(O)(c1ccc(N(CC)C(=O)OC)cc1)C(F)(F)F (stereo unspecified)	CYP2C19 inh 64, CYP2C9 inh 69
CC(C)Cn1cc(C(=O)N2CCC3(CC2)OCCO3)c2c3ccccc3n(C)c2c1=O	none
CCC(=NCc1ccc(F)cc1)c1c(O)n(C)c(=O)n(C)c1=O	CYP2C19 inh 84, CYP2C9 inh 67
Cc1ccccc1-c1nc(CS(=O)CC(=O)N2CCC3(CC2)OCCO3)c(C)o1 (stereo unspecified)	none
CN=C(SCc1ccccc1)c1c(O)n(C)c(=O)n(C)c1=O	none (no result: sEH act, sEH inh)
O=P(Nc1ccccc1)(Nc1ccccc1)Oc1cccc(Cl)c1	CYP2C9 inh 51
CCOC(=O)C(C)Oc1cc(C)cc2oc(=O)c3c(c12)CCCC3 (stereo unspecified)	CYP2C9 inh 78 (no result: sEH act, sEH inh)
CCC(=Nc1ccc2c(c1)CCC2)c1c(O)n(C)c(=O)n(C)c1=O	none (no result: sEH act, sEH inh)
CC(C)n1cc(C(=O)N(CC(=O)NC2CCCC2)Cc2ccccc2)cn1	none
Nc1c(C(=O)NCc2ccco2)c2nc3ccccc3nc2n1Cc1ccc(F)cc1	none
CN(Cc1ccccc1)C(=C(Cl)Cl)/C(=C1/NCCN1Cc1ccc(Cl)nc1)[N+](=O)[O-]	CYP2C19 inh 92.6
COc1cc(C2SCC(=O)Nc3c2c(=O)[nH]n3C2CCCCCC2)cc(OC)c1OC (stereo unspecified)	none
CCOC(=O)C(NC(=O)CC)(Nc1ccc(C(O)(C(=O)OCC)C(F)(F)F)cc1C)C(F)(F)F (stereo unspecified)	CYP2C9 inh 54
Cc1nc2c(c(C)nn2-c2ccccc2)c(C)c1CCC(=O)N1CCC2(CC1)OCCO2	none (no result: sEH act, sEH inh)
C1=C(CCNCc2ccccc2)CCCC1	CYP2C19 inh 70
CCOC(=O)c1cc(C(O)(C(=O)OC)C(F)(F)F)c(/N=C/N(C)C)o1 (stereo unspecified)	none
O=P(Nc1ccccc1)(Nc1ccccc1)Oc1ccc(Cl)cc1	CYP2C19 inh 86.4, CYP2C9 inh 81.1
O=C(c1ccccc1)c1cn(CC(=O)N2CCCc3ccccc32)c2ccccc12	CYP2C9 inh 74
O=C1CN=C(c2ccccc2)c2oc3ccc(Br)cc3c2N1	none
COc1cccc(-n2c(O)c(C=NCCN3CCOCC3)c(=O)[nH]c2=O)c1	none
CC(C)NC(C)C(=O)C12CC3CC(CC(C3)C1)C2 (stereo unspecified)	none
CCOC(=O)C1C(=O)NC2(C)CC1c1cc(OC)ccc1O2 (stereo unspecified)	none (no result: sEH act, sEH inh)
COC(=O)C(C)Oc1cc(C)cc2oc(=O)c3c(c12)CCC3 (stereo unspecified)	CYP2C19 inh 72, CYP2C9 inh 92
O=C1C(=O)c2ccccc2-c2ccccc21	CYP2C19 inh 98, CYP2C9 inh 93
CCCCNc1ccncc1S(=O)(=O)NC(=O)NC(C)C	none (no result: CYP2C19 activ, CYP2C9 act, CYP2C19 inh, CYP2C9 inh)
COc1cccc(OC)c1C1=NCC(=O)Nc2c1oc1ccc(Br)cc21	CYP2C9 inh 65.1 (no result: sEH act, sEH inh)
COC(=O)c1ccc(COc2cc(C)cc3oc(=O)c4c(c23)CCCC4)o1	CYP2C19 inh 79, CYP2C9 inh 98
COC(=O)CC1=C(C(=O)OC)C2(C(=O)Nc3c(C)cccc32)C(C#N)=C(N)O1 (stereo unspecified)	none (no result: sEH act, sEH inh)

Assay outcomes as filed in PubChem BioAssay.
